Molecules are shown by their SMILES. Hit rate of the full screen: of about 310,000 compounds, about 3,600 (1.2%) were called active. This is one part of a sample in which actives are shown more often than they occur.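 The calls were made as follows: active = ratio plate-corrected score three or more library SD toward inhibition, starting fluorescence score within five deviations; inactive = the rest.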

Chain of Anoctamin-1 (Mus musculus) (Q8BHY3 whole entry, looked up): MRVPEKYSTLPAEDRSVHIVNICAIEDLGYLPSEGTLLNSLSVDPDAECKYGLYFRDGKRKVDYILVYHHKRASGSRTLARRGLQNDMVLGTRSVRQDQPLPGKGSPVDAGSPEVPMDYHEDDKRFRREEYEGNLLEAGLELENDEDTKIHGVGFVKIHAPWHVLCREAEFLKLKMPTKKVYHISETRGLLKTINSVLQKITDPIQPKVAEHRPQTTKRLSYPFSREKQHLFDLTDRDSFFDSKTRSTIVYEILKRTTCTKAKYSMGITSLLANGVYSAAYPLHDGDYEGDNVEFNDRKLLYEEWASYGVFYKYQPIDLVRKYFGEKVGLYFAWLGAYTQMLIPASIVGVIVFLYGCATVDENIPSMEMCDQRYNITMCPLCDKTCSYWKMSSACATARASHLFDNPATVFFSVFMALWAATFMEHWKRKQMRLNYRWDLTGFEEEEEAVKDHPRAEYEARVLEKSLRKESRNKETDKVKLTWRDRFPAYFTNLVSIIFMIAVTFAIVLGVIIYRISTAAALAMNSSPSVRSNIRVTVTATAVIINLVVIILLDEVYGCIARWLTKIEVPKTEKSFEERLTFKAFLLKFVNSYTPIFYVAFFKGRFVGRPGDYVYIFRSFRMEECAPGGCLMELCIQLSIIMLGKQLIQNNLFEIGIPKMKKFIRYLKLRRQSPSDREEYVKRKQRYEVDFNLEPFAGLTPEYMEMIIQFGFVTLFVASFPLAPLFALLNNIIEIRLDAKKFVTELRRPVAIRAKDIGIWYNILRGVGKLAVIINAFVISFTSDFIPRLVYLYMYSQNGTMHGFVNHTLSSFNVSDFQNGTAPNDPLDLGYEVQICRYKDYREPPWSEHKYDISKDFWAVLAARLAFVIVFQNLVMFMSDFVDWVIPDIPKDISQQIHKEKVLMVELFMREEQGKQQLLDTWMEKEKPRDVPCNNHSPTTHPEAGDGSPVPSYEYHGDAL

The test has as its target Anoctamin-1 (Mus musculus) (UniProt Q8BHY3). Put plainly: TMEM16A chloride channel inhibitors, primary screen, cell-based, HTS (AID 588511).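 As to normalized B-score (activity score, 25-100; higher = stronger inhibition): score derived from kinetic fluorescence span divided by baseline fluorescence per well.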 To be noted: HEK293 TMEM16A/YFP iodide influx fluorescence, ionomycin; at 10 µM.
Turning to `CC(=O)c1cccc(NC(=O)N2CCCC2C(=O)NCCc2ccccc2)c1` (centres undefined), the normalized B-score (activity score, 25-100; higher = stronger inhibition) entry was “inactive”.
In the case of `CCn1c(SCc2cccc(C(=O)O)c2)nnc1-c1ccc(Cl)cc1` it was “inactive”; in that of `COc1ccc(-c2nc(CCNC(=O)c3ccc(Br)o3)cs2)cc1`, 100 (active).
To `CN1C(=O)/C(=C\c2cc(Br)cs2)c2ccccc21` belongs “inactive”.
For the compound `CC(C)(C)C(=O)/C(C#N)=C/c1ccc(O)cc1`, the normalized B-score (activity score, 25-100; higher = stronger inhibition) was 25 (active).
`Cc1ccc(SCC(=O)c2cc(C)c(OC(=S)N(C)C)c(C)c2)cc1`: the normalized B-score (activity score, 25-100; higher = stronger inhibition) is 100 (active).
To `Cc1ccc2c(c1)N(S(=O)(=O)c1cc(-c3cc(C)no3)ccc1C)CCO2` belongs 25 (active); to `O=C(Nc1ccc(NC(=O)c2ccccc2F)cc1)c1ccccc1F`, “inactive”.
To `CNC(=O)c1[nH]cnc1C(=O)N[C@@H](CC(C)C)C(=O)OC(C)(C)C` belongs “inactive”.
To `COc1ccc(CCNC(=S)N2CCN(S(=O)(=O)c3ccc(Cl)cc3)CC2)cc1` belongs “inactive”; to `COc1ccc(CCN2CC(C(=O)NCCN3CCNC3=O)CCC2=O)cc1` (centres undefined), “inactive”; to `S=C(Nc1cccc(Cl)c1)Nc1ccc2c(c1)OCCO2`, “inactive”.
As to `COc1ccc(OCCCn2cccc2/C=C2/C(=N)N3OC(C)=CC3=NC2=O)cc1`, the normalized B-score (activity score, 25-100; higher = stronger inhibition) is 25 (active).
In the case of `Cc1csc(=NC(=O)c2ccccc2)n1CCO` it was “inactive”; in that of `Cc1ccccc1OCC(=O)N(Cc1cccc(F)c1)C1CCS(=O)(=O)C1` (centres undefined), “inactive”.
To `Cc1cc(/C=C2\SC(=O)N(C)C2=O)c(C)n1-c1cccc(C(=O)O)c1` belongs “inactive”; to `CC1CCCCC1NC(=O)CN1CCC(O)(c2ccc3c(c2)OCO3)CC1` (centres undefined), “inactive”.
Turning to `O=C(C1CCN(S(=O)(=O)c2ccc(Br)s2)CC1)N1CCN(c2ccccc2)CC1`, the normalized B-score (activity score, 25-100; higher = stronger inhibition) entry is “inactive”.
In the case of `Cc1cccc(C)c1NC(=O)c1ccc(CN2CCc3ccccc3C2)cc1` it was “inactive”.
To `Cc1cc(C)cc(OCC(=O)Nc2nc3ccc([N+](=O)[O-])cc3s2)c1` belongs 100 (active); to `CC(=O)Oc1ccccc1C(=O)Nc1ncc([N+](=O)[O-])s1`, 100 (active).
To `Cn1ccnc1-c1nnn(-c2ccc(F)cc2)n1` belongs “inactive”; to `O=C(Nc1cc(-c2ccccc2)nn1-c1ccccc1F)c1ccc([N+](=O)[O-])cc1`, “inactive”; to `Cc1cc2cc3c(cc2nc1SCC(=O)Nc1c(C)cccc1C)CCC3`, “inactive”.
For the compound `CCC(C)(C(=O)Nc1ccccc1C)N(C(=O)CNC(C)=O)c1ccc(C)cc1` (centres undefined), the normalized B-score (activity score, 25-100; higher = stronger inhibition) result was “inactive”.
To `O=C(Nc1cccc(Cl)c1)Nc1ccccc1NS(=O)(=O)c1cccs1` belongs 100 (active).
Take `CN(C)/C=N/c1cc(=O)n(C)c(=O)n1CC1CC1`: the normalized B-score (activity score, 25-100; higher = stronger inhibition) result was “inactive”.
To `COc1cccc(-c2nc(CS(=O)(=O)CC(=O)NCCc3ccc(OC)c(OC)c3)c(C)o2)c1` belongs “inactive”; to `CCCOc1ccc(Cc2c(O)nc(SC)[nH]c2=O)cc1C`, “inactive”.
To `CSCCC(NS(=O)(=O)c1ccc(C)cc1)C(=O)N1CCCC1` (centres undefined) belongs “inactive”; to `CCN(CC)S(=O)(=O)c1ccc(N(C)Cc2ccc(C(F)(F)F)cc2)nc1`, 100 (active).
As for `CCOC(=O)CCc1c(C)c(C#N)c2[nH]c3ccccc3n2c1=O`, the normalized B-score (activity score, 25-100; higher = stronger inhibition) result is “inactive”.
To `Cn1nnnc1NCc1ccc(Cl)c(Cl)c1` belongs “inactive”; to `CCOC(=O)CSc1nccc(N(C)C)c1C#N`, “inactive”.
In the case of `COc1ccnc(Oc2ccccc2)c1-c1ncn[nH]1` it was “inactive”; in that of `Cc1ccc(-c2nn(-c3ccc(F)cc3)cc2C(=O)NCC(c2cccs2)N2CCOCC2)cc1` (centres undefined), “inactive”.
For the compound `CN(CC(O)COc1ccc(S(=O)(=O)N2CCOCC2)cc1Cl)C1CCCCC1` (centres undefined), the normalized B-score (activity score, 25-100; higher = stronger inhibition) result is “inactive”.
To `COc1cccc(-n2c(=O)c3c(C)c(C(=O)N(C)C)sc3n(CC(=O)NCCc3ccc(OC)c(OC)c3)c2=O)c1` belongs “inactive”; to `CCCCNC(=O)C1CCC(=O)N1CCc1ccccc1` (centres undefined), “inactive”; to `COc1ccc(C(=O)CCC(=O)Nc2ccc(Cl)cc2)cc1`, “inactive”.
For `NC(=O)c1oc2ccccc2c1NC(=O)Cc1ccccc1`, the normalized B-score (activity score, 25-100; higher = stronger inhibition) result is “inactive”.
To `O=C(NC(=S)Nc1ccc(Cl)c(C(=O)O)c1)c1cncc(Br)c1` belongs “inactive”; to `Cc1ccccc1S(=O)(=O)N1[C@@H](c2cccc(Cl)c2)C(C(=O)O)=CC[C@H]1c1ccc(Cl)cc1`, 100 (active).
To `N#Cc1c(-c2ccccc2)nc(SCc2cccc(C(F)(F)F)c2)[nH]c1=O` belongs 100 (active); to `COc1cccc(-n2c(SCC(=O)NC3CCCCC3)nc3n[nH]c(C)c3c2=N)c1`, “inactive”.
To `CSc1ncccc1C(=O)OCc1ccc(Br)cc1` belongs “inactive”; to `COc1ccc(NC(=O)CN(C)CC(=O)Nc2cccc(C(F)(F)F)c2)cc1`, “inactive”; to `CC(=O)N1CCc2cc(S(=O)(=O)NC3CCCCC3)ccc21`, “inactive”.
`Cc1ccc(S(=O)(=O)N2[C@@H](c3ccccc3F)C(C(=O)O)=CC[C@H]2c2ccc(Cl)cc2)cc1`: the normalized B-score (activity score, 25-100; higher = stronger inhibition) result was “inactive”.
To `O=C(Nc1ccccc1)c1ccc2c(c1)OCCCO2` belongs “inactive”.
To `COc1ccc(-c2nnc(SCC(=O)c3ccc4c(c3)OCCO4)o2)cc1` belongs “inactive”; to `Cc1noc(C)c1COC(=O)c1cc2ccccc2cc1O`, 25 (active); to `C=CCn1c(CNS(=O)(=O)c2ccc(Br)cc2)nnc1SC`, “inactive”.
Turning to `Fc1ccccc1CNC(=S)Nc1ccc(Cl)cc1`, the normalized B-score (activity score, 25-100; higher = stronger inhibition) result is “inactive”.
